APP transl inh – inhibitors of APP translation via 5'UTR reporter, primary screen, APP 5'UTR luciferase, SH-SY5Y cells. 0.82% of 190,000 active. inhibition, % at 2 µM. SH-SY5Y APP 5'UTR-luciferase reporter, luminescence;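 active = inhibition above a set limit, derived from the sample mean plus 3 SD, cut at about 45% in these data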
BaF3 tox – parental Ba/F3 cell viability inhibition, counter-screen for JAK2V617F inhibitor project, murine pro-B, CellTiter-Glo luminescence. CellTiter-Glo ATP luminescence. inhibition, % at 5.6 µM. 1.1% of 220,000 active;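 active = inhibition above a per-campaign cutoff, the mean inhibition of all tested compounds plus 3 SD, cut at about 27% in these data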;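 also: 0% = DMSO wells and 100% = JAK Inhibitor I control wells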
Ba/F3 V617F tox – reduced viability of JAK2V617F-dependent Ba/F3 cells, primary screen, JAK2V617F inhibitor project, cell-based, Ba/F3 EpoR-JAK2V617F, luminescence | ATP luminescence | inhibition, % at 5.6 µM | 1.1% of 220,000 active;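 active = inhibition above the campaign mean plus 3 SD over all tested compounds, cut at about 24% in these data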;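 also: cytokine-independent growth of Ba/F3 cells driven by EpoR plus mutant JAK2; 0% = DMSO-treated cells and 100% = JAK inhibitor I control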
aSyn 5UTR inh – MLPCN primary screen, SNCA 5' untranslated region | 0.82% of 300,000 active | inhibition, % (tested at 7.5 µM) | alpha-synuclein 5'UTR reporter, inhibitor activity | AID 1813, 2009; in the data active = inhibition above about 60%;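 also: H4 neuroglioblastoma cells stably carrying SNCA 5'UTR luciferase fusion; 0% = DMSO wells and 100% = positive control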
KLF5 inhibitor – KLF5 expression inhibitors, primary screen, DLD-1 cells, luminescence; DLD-1 KLF5 promoter-luciferase reporter; inhibition, % at 5 µM; 0.23% of 290,000 active; AID 1700, 2009;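 active = inhibition above a per-plate limit of that plate's mean compound inhibition plus 3 SD, cut at about 60% in these data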;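 also: 0% = DMSO wells and 100% = LY294002 at 200 µM; higher means less KLF5 promoter-driven luciferase light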
IEC-6 tox – cytotoxicity in IEC-6 intestinal epithelial cells, primary screen, cytotoxicity control for KLF5 inhibitor project, cell-based, luminescence; IEC-6 cytotoxicity, luminescence viability; inhibition, % at 5 µM; 0.78% of 290,000 active; in the data active = inhibition above about 22%;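 also: 0% = plate median of test compound wells and 100% = cytotoxic reference compound wells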
* = called active by the depositor; nt = not tested or not shown. Only some compounds are listed: those with a hit (about 2.1% of all), similar ones and a draw of the others.

SMILES	APP transl inh	BaF3 tox	Ba/F3 V617F tox	aSyn 5UTR inh	KLF5 inhibitor	IEC-6 tox
O=C(Nc1cnn(Cc2c(Cl)cccc2Cl)c1)C(c1ccccc1)c1ccccc1	77.8*	7.0	-0.9	13.4	-28.0	-7.3
O=C(CCl)N(c1ccccc1)C1CCCCC1	1.4	3.4	9.4	110.0*	-19.5	4.4
CCOc1ccc(Br)cc1CC(=O)O	-4.7	1.8	4.0	3.5	-14.9	-1.3
COc1ccc(NC(=O)c2ccccn2)cc1OC	-43.8	5.9	0.2	-88.0	-58.3	-0.1
CCCC(C)NC(=S)NC(=O)c1cc(S(=O)(=O)N2CCOCC2)ccc1C (centres undefined)	-18.1	4.5	-0.8	41.1	14.1	-3.3
C=CCNC(=O)C(=O)Nc1cc2c3c(c1)CCC(=O)N3CCC2	nt	nt	nt	-31.9	-24.1	4.2
O=c1c(/C=N/Nc2ccccc2)c(Sc2nnnn2-c2ccccc2)nc2ccccn12	74.9*	4.1	1.6	nt	-29.9	1.9
C/C(=N\S(=O)(=O)c1ccc(C)cc1)N1CCCCC1	-1.7	79.8*	0.6	13.5	-20.3	-0.4
Cc1ccc(CCC(=O)Nc2ncc(Cc3cccc(Cl)c3Cl)s2)o1	96.3*	-0.1	0.3	27.5	5.0	-1.9
CCN(CC)CC#CC(O)(c1ccccc1)c1ccccc1	49.4*	8.0	-0.6	13.9	-4.2	2.8
CCCCSc1nnc(-c2ccc(C)cc2)n1C	-38.0	35.2*	30.5*	-109.3	-41.3	4.7
CN(C)c1ccc2c(c1)OC(N)=C(C#N)C2c1cccc(F)c1 (centres undefined)	95.1*	1.6	-3.4	68.0*	-25.1	1.9
CCN1CCN(CCCN(Cc2ccco2)C(=S)Nc2ccc(C)c(Cl)c2)CC1	3.2	31.8*	37.2*	15.7	-4.3	1.4
O=C(Nc1ncccn1)C12CC3CC(CC(C3)C1)C2	nt	0.9	-4.7	-10.5	1.4	4.2
O=C(N/N=C/C(Br)=C\c1ccccc1)c1ccc2nc[nH]c2c1	82.8*	1.8	2.5	-90.4	31.3	11.4
C#CC[N+]1(CC#Cc2ccccc2)CCCCC1	14.2	59.2*	46.2*	7.8	-26.2	-7.5
Cc1ccc(-c2csc3nc4c5ccccc5c(NCCCN(C)C)nn4c(=O)c23)cc1	5.0	9.2	5.2	115.6*	0.5	5.2
Cn1c(=N)n(CC(=O)c2ccc(F)cc2)c2ccccc21	nt	nt	nt	75.7*	61.1	7.9
COc1ccc(CN2CCN(c3ncnc4scc(-c5ccc(F)cc5)c34)CC2)cc1	nt	nt	nt	-4.7	-25.6	6.7
CN1/C(=C\C(=O)COC(=O)CNC(=O)c2ccccc2F)C(C)(C)c2ccccc21	nt	8.4	15.2	11.5	-15.2	7.9
O=C(Nc1ccc(N2CCN(C(=O)c3ccc(Cl)cc3)CC2)cc1)c1ccc([N+](=O)[O-])o1	96.1*	5.7	2.8	119.6*	-28.5	-4.1
COc1cc(OC)cc(C(=O)NC(=S)NNC(=O)c2cnccn2)c1	8.8	3.8	-3.0	73.2*	-11.5	-7.3
Cc1ccccc1OCCn1cnc2c(N)ncnc21	-2.2	32.7*	56.7*	-40.0	-23.7	7.7
COCCn1c(SCC(=O)N2CCCc3ccccc32)nc2ccccc2c1=O	12.1	60.2*	5.8	14.5	6.1	1.6
O=C(Cn1cnc2ccccc21)NCc1ccccc1	-26.9	2.4	0.0	-26.9	-6.5	-4.1
SMILES	APP transl inh	BaF3 tox	Ba/F3 V617F tox	aSyn 5UTR inh	KLF5 inhibitor	IEC-6 tox
C[n+]1c2n(c3ccccc31)N=C(c1ccc(-c3ccccc3)cc1)CS2	0.4	71.0*	99.3*	10.4	17.8	15.9
Cc1ccc(NC(=S)NC(=O)Cc2ccccc2)c(O)c1	nt	nt	nt	-27.7	-37.0	0.0
CN(C)CCN(C(=O)c1ccc(S(=O)(=O)N2CCCC2)cc1)c1nc2ccc(Br)cc2s1	nt	nt	nt	-19.8	-9.7	7.7
C=CCC1CCC/C(=N\NS(=O)(=O)c2ccc(C)cc2)C1 (centres undefined)	nt	nt	nt	-0.2	-22.2	-1.9
COc1cc(NC(=O)CN2CCN(CC(=O)Nc3ccccc3OC)CC2)cc(OC)c1	nt	nt	nt	14.1	-19.7	-2.1
CN1/C(=C\C(=O)COC(=O)CNC(=O)c2ccc3ccccc3c2)C(C)(C)c2ccccc21	-17.9	33.9*	21.8	20.7	-3.0	-0.8
Oc1ccc2ccccc2c1N=Nc1ccccn1	83.3*	4.8	4.5	74.7*	11.2	8.1
Cc1ccc(S(=O)(=O)CC2CSc3nc4ccccc4n32)cc1 (centres undefined)	nt	72.2*	58.1*	-12.6	41.6	10.0
CCOc1ccccc1CNC(=O)c1cc2oc3ccccc3c2n1CC	nt	2.4	-4.5	65.6*	-21.6	-1.1
CCc1nn(CC(=O)Nc2cc(C)ccc2C)c(=N)s1	7.2	3.2	4.1	16.8	-35.5	4.1
Cc1ccc(C#CC[N+]2(CC#Cc3ccc(C)cc3)CCCCC2)cc1	10.3	77.7*	95.8*	19.5	27.6	14.7
O=C(NC1CCCCCC1)c1c2c(nc3ccccc13)CCN(Cc1ccccc1)C2	-12.9	3.4	-2.4	-56.8	-12.9	-2.1
COc1cc(C)c(Cc2cnc(N)nc2N)cc1OC	nt	-2.0	32.8*	-2.2	-16.1	-8.2
Cc1nc2cc(-c3ccc(Cl)cc3)nn2c(C)c1CCC(=O)NC(C)c1ccc2c(c1)OCCO2 (centres undefined)	40.6	7.4	-0.3	73.8*	2.9	-4.8
CCOC(=O)[C@@H]1[C@H]2COc3ccccc3[C@@H]2N2C(=O)N(c3ccccc3)C(=O)[C@]12C	nt	nt	nt	-0.2	-12.9	1.7
CC(=O)OCCNc1cc(Sc2nc3ccccc3[nH]2)c2nonc2c1[N+](=O)[O-]	79.3*	2.8	0.4	-22.8	-22.0	0.8
CC(C)(C)SC(=O)C[C@@H]1NS(=O)(=O)OC2CCCCC21 (some centres undefined)	nt	nt	nt	-5.9	-14.1	2.7
COc1ccc(-c2nnc(NC(=O)c3ccc4c(c3)OCCO4)o2)cc1	nt	nt	nt	104.7*	9.1	6.0
CCCOc1ccc(Br)cc1CSC(=N)N	-1.0	41.3*	37.8*	-34.7	-16.0	20.8
CC(C)N1CCC(=NNc2ccc(S(=O)(=O)N3CCOCC3)cc2[N+](=O)[O-])CC1	14.1	3.8	0.1	-15.1	-34.0	-3.8
COc1cc(O)c(/C=N/NC(=O)c2ccncc2)c(OC)c1[N+](=O)[O-]	-19.4	4.8	1.2	-8.1	-3.1	0.9
COc1cccc(/C=N/NC(=O)C(=O)Nc2ccccc2OC(F)(F)C(F)F)c1O	33.0	-0.2	-3.0	71.5*	12.7	2.3
CN1C(=O)C(C)(C)c2cc(S(=O)(=O)N3CCCC(C(=O)NCc4ccccc4Cl)C3)ccc21 (centres undefined)	nt	nt	nt	18.8	-23.8	-4.9
CC(=O)NC1=NN(C(C)=O)C(C)(c2ccc3ccccc3c2)S1 (centres undefined)	11.9	8.8	0.0	-5.5	-26.4	5.5
CCc1cccc(NC(=O)CN(c2ccc(C)cc2)S(=O)(=O)c2c(C)noc2C)c1	nt	nt	nt	-7.2	-21.9	-4.5
CCOC(=O)N1CCC(NC(=O)CS(=O)Cc2nc(-c3ccc(Cl)cc3)oc2C)CC1 (centres undefined)	nt	nt	nt	13.3	-26.1	-3.9
CCc1cc2c(=O)n(CCC(C)C)c(=S)[nH]c2s1	-20.1	2.6	-4.9	-35.8	-32.3	-0.8

Screens as filed in PubChem BioAssay.
